Assay [1] is described as follows: Cytometric Cell-Based qHTS for Inhibitors of the mTORC1 Signaling Pathway in MEF (Tsc2-/-, p53-/-) Cells (AID 2660).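 Further: Tsc2 and p53 null MEFs carrying empty vector with compound for 24 h; percent of cells above a phospho-rpS6 to PI ratio cutoff in each well; series mostly up to about 38 µM.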 The method in brief:
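Percent of cells positive for normalized phospho-S6 staining is reported, with the cutoff set from rapamycin (7.5 nM) versus DMSO wells. Tsc2-/-, p53-/- MEFs received compound for 24 hrs.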
(In general: Quantitative high-throughput screening tests each substance at several concentrations.)

Assay [2] in a line: High Content Imaging Cell-Based qHTS for Inhibitors of the mTORC1 Signaling Pathway in MEF (Tsc2-/-, p53-/-) Cells (AID 2666).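 Further: percent of cells scored positive for phospho-rpS6 Ser235/236 immunostaining by imaging.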 The method in brief:
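Inhibition of rpS6 phosphorylation is measured by immunofluorescence imaging in empty-vector Tsc2-/-, p53-/- mouse embryonic fibroblasts after 24 hrs compound exposure at 37 degree Celsius. Results are reported as % positive cells per well.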

The nature of assay [3]: High Content Imaging Cell-Based qHTS for Inhibitors of the mTORC1 Signaling Pathway in MEF Cells (AID 2667).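 Further: Tsc2-/- p53-/- MEFs stably re-expressing wild-type Tsc2 exposed 24 h; series mostly up to about 38 µM.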 The method in brief:
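Fixed-cell imaging of phospho-S6 (Ser235/236, Alexa-488) after 24 hrs of compound treatment at 37 degree Celsius. Signal was normalized to Hoechst, and thresholds from the highest and lowest wells split cells into % active versus % non-active.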

Assay [4] in a line: Cytometry Cell-Based qHTS for Inhibitors of the mTORC1 Signaling Pathway in MEF cells (AID 2668).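 Further: Tsc2-/- p53-/- mouse embryonic fibroblasts stably re-expressing wild-type Tsc2; percent cells positive for phospho-rpS6 Ser235/236 relative to propidium iodide stain; series mostly up to about 38 µM.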 The essentials: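 Phospho-rpS6 (Ser235/236) immunofluorescence over PI signal, scored as % positive cells using thresholds from 7.5 nM rapamycin and DMSO wells, after 24 h compound exposure of WT-Tsc2-rescued Tsc2-/-, p53-/- MEFs. PI cell count recorded for viability.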
Assay [5] is described as follows: Validation screen for small molecules that induce DNA re-replication in MCF 10A normal breast cells (AID 463097). Further: nearly all actives have a fitted effect of over 60% in size. The essentials:
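Read-out is Hoechst total nuclear intensity by fluorescence scanning imager, flagging increased high-DNA-content nuclei. Compounds were incubated with MCF 10A cells for 48 hr (37 C, 5% CO2) before 40 min staining.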

The target of assay [6] is Ubiquitin carboxyl-terminal hydrolase 2 (Homo sapiens) (UniProt O75604). Put plainly: qHTS Validation Assay for Inhibitors of Ubiquitin-specific Protease USP2a Using CHOP2 as the Reporter (AID 463106). The essentials: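 Inhibition is expressed relative to NEM as the full-inhibition control, with concentration-response curves classed by fit quality, magnitude and activity. Enzyme (USP2 core, 10nM) meets 25nM Ub-CHOP2 after compound preincubation; readings are taken at 60min.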

The target in assay [7] is DNA polymerase III PolC-type (Bacillus subtilis (strain 168)) (UniProt P13267). Description: qHTS Validation Assay for the Inhibitors of DNA Replication in Gram-Positive Bacteria (AID 485295).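 Further: reconstituted holoenzyme with PolC plus beta clamp SSB and primase; PicoGreen fluorescence of double-stranded DNA made on primed circular M13 template; series mostly up to about 57 µM.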 The method in brief: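 Double-stranded DNA product detected by PicoGreen fluorescence after EDTA quench. Compound incubated with B. subtilis holoenzyme (PolC, beta subunit, SSB, primase) before substrate addition; primed replication of M13Gori with dNTPs and NTPs at room temperature; DMSO defines 0% inhibition.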

Assay [8] addresses Tumor susceptibility gene 101 protein (Homo sapiens) (UniProt Q99816). Put plainly: qHTS Validation Assay for Iinhibitors of HIV-1 Budding by Blocking the Interaction of PTAP/TSG101 (AID 485342; calls by dose curve). The essentials: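 Fluorescence polarization of 50 nM FITC-PTAP peptide bound to 10 uM Tsg101 binding domain was read after 20 min room-temperature incubation with compounds, in 10 mM HEPES pH 7.5, 0.15 M NaCl, 0.01% Tween 20.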

Assay [9] is described as follows: qHTS Validation Assay to Find Inhibitors of Chronic Active B-Cell Receptor Signaling (AID 485345; active means well fitted curve in the direction sought with a large enough effect in the main read-out, with a control signal flat, not every such curve was filed as active). The essentials:
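TMD8 ABC-DLBCL cells with dox-inducible green luciferase–IκBα fusion and red native luciferase; compounds 46 uM–3 nM, 4 h at 37C with doxycycline in 0.5% FBS IMDM. Green/red ratio normalized to basal and 10 uM MG-132.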

Assay [10] concerns the target Beta-2 adrenergic receptor (Homo sapiens) (UniProt P07550). Put plainly: qHTS validation assay of beta-arrestin-biased ligands of beta2-adrenergic receptor (AID 485366). The essentials:
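Screening used a titration range of up to 46 microM in a beta-arrestin recruitment Tango luciferase assay. Cells in 1% FBS medium were treated 18 hr at 37 degrees C, and luminescence was normalized to %Activity.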

Assay [11] can be described thus: Quantitative high throughput screen for delayed death inhibitors of the malarial parasite plastid, 96 hour incubation (AID 488745). Further: series mostly up to about 29 µM; nearly all actives have a fitted effect of over 70% in size. The method in brief:
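Decreased firefly luciferase luminescence indicates inhibited growth of reporter-integrated P. falciparum after two generations (96 h, 37 C, 5% CO2). Infected erythrocytes at 0.1% parasitemia, 2% hematocrit, in Albumax-supplemented RPMI 1640.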

Assay [12] in a line: Quantitative high throughput screen for delayed death inhibitors of the malarial parasite plastid, 48 hour incubation (AID 488752). Further: nearly all actives have a fitted effect of over 65% in size. The method in brief:
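One-generation (48 h) growth assay: a decrease in luciferase signal from an integrated reporter in P. falciparum-infected red cells (0.1% parasitemia, 2% hematocrit) after compound exposure at 37 C indicates parasite inhibition.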

Assay [13] concerns the target Thioredoxin reductase 1, cytoplasmic (Rattus norvegicus) (UniProt O89049). Put plainly: qHTS Assay for Substrates of Mammalian Selenoprotein Thioredoxin Reductase 1 (TrxR1) (AID 488772).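 Further: series mostly up to about 57 µM; a drop in NADPH fluorescence below the no-compound background marks a TrxR1 substrate.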 The essentials: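 In this dual-purpose format, potential substrates are identified from the first fluorescence read after selenite addition, not from the 8-minute delta. Rat enzyme is preincubated with NADPH and then with compound at ~22 deg C.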

Assay [14] deals with M-phase phosphoprotein 8 (Homo sapiens) (UniProt Q99549). Put plainly: qHTS Validation Assay for Inhibitors for MPP8 Chromodomain Interactions with Methylated Histone Tails (AID 488949). Further: nearly all actives have a fitted effect of over 55% in size. Further: potency means the concentration at half of the fitted maximal effect. The essentials:
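AlphaScreen proximity signal from streptavidin donor and Ni-chelate acceptor beads (10 ug/mL each) reported binding of MPP8 to trimethyl-K9 H3(1-18) peptide, both at 50 nM. The complex formed 30 min before a 30 min compound exposure at room temperature, in PBS pH 7.4.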

Assay [15] addresses Chromobox protein homolog 1 (Homo sapiens) (UniProt P83916). Description: qHTS Validation Assay for Inhibitors of HP1-beta Chromodomain Interactions with Methylated Histone Tails (AID 488953). Further: nearly all actives have a fitted effect of over 50% in size. Further: potency means the concentration at half of the fitted maximal effect. The essentials:
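AlphaScreen proximity signal from streptavidin donor and nickel chelate acceptor beads (final 10 ug/mL) after 30 min dark incubation. Compounds had 30 min at room temperature with preformed complex of 50 nM HP1-beta and 50 nM b-H3(1-18)K9me3 in PBS pH 7.4 with 0.01% Tween-20.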

The target in assay [16] is ATP-dependent 6-phosphofructokinase (Trypanosoma brucei brucei) (UniProt O15648). Put plainly: qHTS Validation Assay to Find Inhibitors of T. brucei phosphofructokinase (AID 485368). The essentials:
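PFK-generated ADP was measured after 45 min at room temperature using ADP-Glo. The reaction contained 0.5 mM F6P and 0.1 mM ATP.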

In assay [17] the target is Thioredoxin reductase 1, cytoplasmic (Rattus norvegicus) (UniProt O89049). Put plainly: qHTS Assay for Inhibitors of Mammalian Selenoprotein Thioredoxin Reductase 1 (TrxR1) (AID 488773).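 Further: drop in NADPH fluorescence over an 8 min run after selenite addition; series mostly up to about 57 µM; nearly all actives have a fitted effect of over 40% in size.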 The following applies: Potency: inhibition. The method in brief:
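Inhibition is scored from the loss of NADPH fluorescence between first and last reads of an 8-min kinetic run. Selenite (400 uM) was the substrate, added after 15 min compound preincubation at room temperature.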

The target in assay [18] is Flap endonuclease 1 (Homo sapiens) (UniProt P39748). Put plainly: qHTS Validation Assay for the Inhibitors of Human Flap endonuclease 1 (FEN1) (AID 488816). The method in brief:
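Steps: add FEN1 (10 nM reagent) or buffer only; pin compounds; hold 15 min at room temperature; start with substrate, 50 nM final; read at 0 and 15 min; correct, normalize and fit a four-parameter Hill curve.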

The text below walks through data of PubChem BioAssay (NCATS).

SMILES strings stand for the structures. Results filed as inconclusive are left out. Where a structure was tested more than once in an assay, its records may differ in their call. Active and inactive are the calls of the source. Unless noted, the call rests on the fitted dose curve; in most records, active means well fitted curve in the direction sought with a large enough effect; inconclusive means small, poorly fitted or top-dose-only effect, or another doubt; inactive means no such curve, though single readings can be large; an effect the other way counts as inactive or inconclusive.

Sequence of M-phase phosphoprotein 8 (Homo sapiens) (Q99549 whole entry, looked up): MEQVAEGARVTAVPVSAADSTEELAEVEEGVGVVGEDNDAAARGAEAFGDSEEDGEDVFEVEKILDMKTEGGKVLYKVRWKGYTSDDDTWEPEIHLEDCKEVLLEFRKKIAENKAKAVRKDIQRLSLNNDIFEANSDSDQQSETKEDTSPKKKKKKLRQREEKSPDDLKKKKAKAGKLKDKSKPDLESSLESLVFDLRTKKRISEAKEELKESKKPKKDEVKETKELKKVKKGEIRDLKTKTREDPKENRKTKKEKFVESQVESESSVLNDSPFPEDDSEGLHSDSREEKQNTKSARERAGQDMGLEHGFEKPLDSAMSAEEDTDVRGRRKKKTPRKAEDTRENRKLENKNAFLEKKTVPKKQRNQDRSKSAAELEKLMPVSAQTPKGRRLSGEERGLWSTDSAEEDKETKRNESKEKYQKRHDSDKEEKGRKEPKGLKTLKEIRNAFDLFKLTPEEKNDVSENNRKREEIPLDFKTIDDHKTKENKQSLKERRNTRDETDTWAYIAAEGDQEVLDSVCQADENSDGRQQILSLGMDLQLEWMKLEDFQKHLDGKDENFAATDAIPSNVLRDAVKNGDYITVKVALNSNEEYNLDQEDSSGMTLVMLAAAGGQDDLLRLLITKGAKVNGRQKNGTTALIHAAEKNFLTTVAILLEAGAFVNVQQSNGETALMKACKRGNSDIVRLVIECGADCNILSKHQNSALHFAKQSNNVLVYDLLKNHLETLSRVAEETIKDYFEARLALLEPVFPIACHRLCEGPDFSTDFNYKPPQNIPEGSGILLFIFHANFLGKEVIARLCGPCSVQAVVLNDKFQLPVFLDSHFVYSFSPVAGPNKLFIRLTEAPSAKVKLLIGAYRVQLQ
Sequence of Chromobox protein homolog 1 (Homo sapiens) (P83916 whole entry, looked up): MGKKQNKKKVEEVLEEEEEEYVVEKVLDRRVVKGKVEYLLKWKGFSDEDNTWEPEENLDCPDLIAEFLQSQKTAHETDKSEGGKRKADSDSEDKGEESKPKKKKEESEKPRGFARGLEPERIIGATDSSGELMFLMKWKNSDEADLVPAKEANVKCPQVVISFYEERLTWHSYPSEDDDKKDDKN
Sequence of Beta-2 adrenergic receptor (Homo sapiens) (P07550 whole entry, looked up): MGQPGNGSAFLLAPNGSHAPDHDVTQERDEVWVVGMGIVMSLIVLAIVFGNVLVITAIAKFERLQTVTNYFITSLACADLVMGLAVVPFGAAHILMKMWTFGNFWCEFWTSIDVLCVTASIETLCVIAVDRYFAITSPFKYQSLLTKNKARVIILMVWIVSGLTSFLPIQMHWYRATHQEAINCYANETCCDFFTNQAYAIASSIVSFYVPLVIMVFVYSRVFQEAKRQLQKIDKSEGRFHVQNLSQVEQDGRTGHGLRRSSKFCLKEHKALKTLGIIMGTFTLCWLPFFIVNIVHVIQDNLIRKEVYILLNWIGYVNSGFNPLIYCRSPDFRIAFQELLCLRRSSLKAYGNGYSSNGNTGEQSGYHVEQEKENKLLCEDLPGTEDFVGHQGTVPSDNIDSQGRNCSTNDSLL
Sequence of Ubiquitin carboxyl-terminal hydrolase 2 (Homo sapiens) (O75604 whole entry, looked up): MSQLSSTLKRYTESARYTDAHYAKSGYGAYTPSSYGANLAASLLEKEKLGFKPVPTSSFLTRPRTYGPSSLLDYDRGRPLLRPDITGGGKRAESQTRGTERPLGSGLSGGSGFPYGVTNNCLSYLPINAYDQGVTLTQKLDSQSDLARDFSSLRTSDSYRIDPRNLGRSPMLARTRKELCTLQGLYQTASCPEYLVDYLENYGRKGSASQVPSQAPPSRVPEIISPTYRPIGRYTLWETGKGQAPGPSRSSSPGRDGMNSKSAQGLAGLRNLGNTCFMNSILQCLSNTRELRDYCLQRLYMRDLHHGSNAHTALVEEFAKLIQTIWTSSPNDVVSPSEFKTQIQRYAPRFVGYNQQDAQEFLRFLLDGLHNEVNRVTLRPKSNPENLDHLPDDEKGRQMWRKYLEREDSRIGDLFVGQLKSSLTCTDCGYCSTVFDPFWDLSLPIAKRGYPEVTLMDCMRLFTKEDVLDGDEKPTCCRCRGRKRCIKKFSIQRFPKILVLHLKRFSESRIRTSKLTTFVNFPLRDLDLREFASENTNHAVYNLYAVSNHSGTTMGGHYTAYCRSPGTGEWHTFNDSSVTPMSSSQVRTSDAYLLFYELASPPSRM
Sequence of DNA polymerase III PolC-type (Bacillus subtilis (strain 168)) (P13267 whole entry, looked up): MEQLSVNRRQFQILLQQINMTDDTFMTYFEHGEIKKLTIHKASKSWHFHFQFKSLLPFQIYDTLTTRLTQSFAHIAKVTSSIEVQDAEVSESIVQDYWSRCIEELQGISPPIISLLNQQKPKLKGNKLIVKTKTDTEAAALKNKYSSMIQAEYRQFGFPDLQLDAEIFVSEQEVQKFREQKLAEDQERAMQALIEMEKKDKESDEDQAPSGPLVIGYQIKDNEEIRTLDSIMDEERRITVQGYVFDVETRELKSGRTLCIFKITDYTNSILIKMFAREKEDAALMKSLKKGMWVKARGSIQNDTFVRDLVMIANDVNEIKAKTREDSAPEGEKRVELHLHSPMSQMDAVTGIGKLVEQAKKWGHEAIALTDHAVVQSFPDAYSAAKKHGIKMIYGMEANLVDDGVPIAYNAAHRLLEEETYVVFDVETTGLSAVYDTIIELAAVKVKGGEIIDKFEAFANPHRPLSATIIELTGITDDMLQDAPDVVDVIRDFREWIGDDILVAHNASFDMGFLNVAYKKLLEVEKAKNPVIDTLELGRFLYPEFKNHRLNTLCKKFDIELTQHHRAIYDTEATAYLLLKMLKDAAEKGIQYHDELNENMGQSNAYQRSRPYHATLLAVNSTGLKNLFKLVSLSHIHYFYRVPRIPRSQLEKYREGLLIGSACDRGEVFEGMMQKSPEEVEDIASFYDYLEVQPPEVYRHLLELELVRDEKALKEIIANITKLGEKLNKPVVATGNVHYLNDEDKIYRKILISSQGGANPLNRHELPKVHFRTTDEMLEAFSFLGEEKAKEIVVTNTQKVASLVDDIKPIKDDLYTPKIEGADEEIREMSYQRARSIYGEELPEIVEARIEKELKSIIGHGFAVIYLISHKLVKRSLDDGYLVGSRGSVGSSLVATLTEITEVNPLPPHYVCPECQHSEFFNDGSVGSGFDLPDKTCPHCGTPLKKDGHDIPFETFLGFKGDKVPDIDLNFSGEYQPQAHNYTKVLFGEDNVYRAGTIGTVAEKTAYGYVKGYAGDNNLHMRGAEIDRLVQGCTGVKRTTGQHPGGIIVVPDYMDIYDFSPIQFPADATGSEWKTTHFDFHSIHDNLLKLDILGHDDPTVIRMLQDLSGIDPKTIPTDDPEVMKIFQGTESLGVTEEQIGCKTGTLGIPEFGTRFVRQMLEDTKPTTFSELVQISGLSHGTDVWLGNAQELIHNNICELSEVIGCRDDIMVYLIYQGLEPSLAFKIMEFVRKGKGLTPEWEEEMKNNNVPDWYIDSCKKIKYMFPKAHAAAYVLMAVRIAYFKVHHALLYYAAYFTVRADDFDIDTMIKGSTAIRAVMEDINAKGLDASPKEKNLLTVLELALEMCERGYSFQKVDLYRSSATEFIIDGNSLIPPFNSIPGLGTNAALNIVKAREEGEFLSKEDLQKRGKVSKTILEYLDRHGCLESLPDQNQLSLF
Sequence of Tumor susceptibility gene 101 protein (Homo sapiens) (Q99816 whole entry, looked up, the tested form may be a part): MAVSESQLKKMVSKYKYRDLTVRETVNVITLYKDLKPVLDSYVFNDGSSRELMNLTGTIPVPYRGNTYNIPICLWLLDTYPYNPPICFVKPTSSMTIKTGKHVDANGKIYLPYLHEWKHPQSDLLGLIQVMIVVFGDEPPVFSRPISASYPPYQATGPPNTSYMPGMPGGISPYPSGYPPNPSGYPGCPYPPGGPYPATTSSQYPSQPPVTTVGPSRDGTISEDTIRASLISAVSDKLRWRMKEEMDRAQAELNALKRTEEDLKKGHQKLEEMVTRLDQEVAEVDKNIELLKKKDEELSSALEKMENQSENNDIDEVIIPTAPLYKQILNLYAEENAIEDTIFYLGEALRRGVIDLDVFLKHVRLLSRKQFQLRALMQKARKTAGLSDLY
Sequence of Thioredoxin reductase 1, cytoplasmic (Rattus norvegicus) (O89049 whole entry, looked up): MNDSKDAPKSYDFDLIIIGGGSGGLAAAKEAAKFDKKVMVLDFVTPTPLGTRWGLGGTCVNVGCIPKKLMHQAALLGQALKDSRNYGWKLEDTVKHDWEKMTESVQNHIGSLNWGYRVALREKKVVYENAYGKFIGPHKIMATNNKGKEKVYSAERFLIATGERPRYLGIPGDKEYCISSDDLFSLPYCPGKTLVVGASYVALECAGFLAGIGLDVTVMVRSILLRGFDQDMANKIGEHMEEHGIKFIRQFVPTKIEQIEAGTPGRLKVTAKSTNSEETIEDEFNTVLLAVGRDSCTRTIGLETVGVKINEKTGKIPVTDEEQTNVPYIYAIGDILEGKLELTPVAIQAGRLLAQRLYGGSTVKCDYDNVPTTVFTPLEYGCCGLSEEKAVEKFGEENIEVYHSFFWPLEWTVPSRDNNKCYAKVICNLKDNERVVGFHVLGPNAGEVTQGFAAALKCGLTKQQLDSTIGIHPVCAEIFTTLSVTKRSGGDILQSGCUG
Sequence of Flap endonuclease 1 (Homo sapiens) (P39748 whole entry, looked up): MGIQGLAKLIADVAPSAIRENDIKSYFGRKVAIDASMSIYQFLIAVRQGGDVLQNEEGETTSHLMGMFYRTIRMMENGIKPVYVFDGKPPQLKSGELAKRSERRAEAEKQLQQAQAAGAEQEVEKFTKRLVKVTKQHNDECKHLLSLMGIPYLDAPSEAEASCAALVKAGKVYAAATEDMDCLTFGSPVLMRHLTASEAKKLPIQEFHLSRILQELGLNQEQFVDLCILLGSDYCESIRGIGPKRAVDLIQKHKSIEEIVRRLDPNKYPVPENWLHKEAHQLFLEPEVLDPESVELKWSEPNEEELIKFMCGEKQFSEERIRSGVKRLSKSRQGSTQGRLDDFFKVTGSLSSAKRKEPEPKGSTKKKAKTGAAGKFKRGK

As for `COc1cc2c(CCNC(C)=O)c[nH]c2cc1Cl`, the call in assay [1], in [8], in [9] and in assay [10] was inactive. Moreover, the Potency result in [2], in [3], in assay [4], in [5], in assay [6] and in assay [7] was “inactive” each time. For the same molecule, the Potency entry in [11], in assay [12], in [13], in assay [14] and in [15] was “inactive” each time.

In the case of `CN1CCC[C@H]1c1cccnc1`, the call in assay [1], in assay [8], in assay [9] and in assay [10] was inactive. For the same molecule, the Potency result in assay [2], in assay [3], in [4], in [5], in assay [6] and in assay [7] was “inactive” in each case. Besides, the Potency result in assay [16], in [11], in assay [12], in [13], in assay [17] and in assay [18] was “inactive” throughout. Further, the Potency entry in assay [14] is “inactive”.

On to `NCCSSCCN`, for which the call in assay [1], in assay [8], in assay [9] and in assay [10] was inactive. The Potency result in assay [2], in assay [3], in [4], in assay [5], in [6] and in assay [7] was “inactive” in each case. The Potency result in assay [16], in assay [11], in [12], in [17] and in assay [18] was “inactive” throughout. Further, the Potency in assay [14] is 79.4 µM (active) and inactive; in assay [15] it was 50.1 µM (active).

`CC1CN(S(=O)(=O)c2cccc3cnccc23)CCN1` (stereo unspecified): the call in assay [1], in assay [8], in [9] and in assay [10] was inactive. Also, the Potency entry in assay [2], in assay [3], in assay [4], in assay [5], in [6] and in [7] was “inactive” throughout. Also, the Potency entry in assay [16], in assay [11], in assay [12], in assay [17], in [18] and in [14] was “inactive” in each case.

`O=C(O)/C=C/C(O)c1ccc(Cl)cc1` (stereo unspecified): the molecule was called inactive in [1], in assay [8], in assay [9] and in [10]. The Potency result in assay [2], in assay [3], in assay [4], in assay [5], in assay [6] and in assay [7] was “inactive” throughout. Also, the Potency entry in assay [16], in [11], in [12], in assay [13], in assay [18] and in assay [14] was “inactive” each time. Moreover, the Potency result in [15] is “inactive”.

For `NCCNC(=O)c1ncsc1-c1cccc(F)c1`, the call in assay [1], in assay [8], in assay [9] and in assay [10] was inactive. The Potency result in [2], in [3], in assay [4], in [5], in [6] and in assay [7] was “inactive” throughout. Besides, the Potency result in assay [11], in [12], in assay [13], in [17], in [18] and in assay [14] was “inactive” each time. The Potency result in assay [15] was “inactive”.

On to `COc1cccc(C(=O)NCCN2CCN(c3ccc(Cl)cc3)CC2)c1`, for which the result in assay [1], in [8], in assay [9] and in assay [10] was inactive. For the same molecule, the Potency result in assay [2], in assay [3], in [4], in [5], in [6] and in [7] was “inactive” each time. In addition, the Potency result in [16], in [11], in assay [13], in assay [17], in assay [18] and in assay [14] was “inactive” in each case. In addition, in [15], the Potency result is “inactive”.
